In all, about 48,000 compounds went through this assay and about 13,000 (27%) showed an effect of 50% or more. This is one part of the list.
System: Wolbachia pipientis
Experiment: Anti-Wolbachia Cell-Based Screen
Assay type: functional
Set-up: scale not given: in the data most compounds retested in dose-response had high values
Conditions: 5 µM

SMILES | Percent Effect [%]
COCCO[C@H]1CCN(c2cc(OC)ncn2)[C@H]1Cc1cccnc1.O=C(O)C(F)(F)F | -7.888
CSCC(C)(O)CNC(=O)c1ccc(Br)cc1C (stereo not given) | 6.824
Cc1nc(O)cc(C2CCCN(C(=O)c3cccc(N(C)C)c3)C2)n1 (stereo not given) | 2.27
O=C(CN(Cc1ccco1)C1CC1)N1CCCCCC1 | 130.6
CNC(=O)CCN1CCCCCC1c1ccc(C)o1 (stereo not given) | -114
CC(C)Oc1cc(N2CC[C@H](CO)[C@@H](O)C2)nc(N)n1 | -19.56
C[C@@H]1CN(CCC(=O)N(C)Cc2ccccc2)C[C@@]1(O)C1CCC1 | -9.793
Cc1ccccc1N1CC2(CCN(c3nncs3)C2)CC1=O (stereo not given) | 115.5
CC(CCc1ccc(F)c(F)c1)NS(=O)(=O)Cc1ccon1 (stereo not given) | 102
CCc1c(C)nn(CCNC(=O)C2CCCN(C(=O)N(C)C)C2)c1C (stereo not given) | -3.279
Cc1nc(CCN(C)C(=O)CN2CCCCCC2)no1 | 5.465
O=C(c1cc(COc2ccc3c(c2)OCO3)[nH]n1)N1CCCC1 | -5.101
Cc1cc(NC(=O)N2CCCC(CO)C2)nn1-c1ccccc1Cl (stereo not given) | 6.236
COCC(=O)N1CCc2nc(C(=O)Nc3cccnc3)sc2CC1 | 1.921
CC(NC(=O)NCc1cc(Br)cs1)c1ccccn1 (stereo not given) | 100.4
CC(C)OCCS(=O)(=O)c1nccn1-c1cccc(F)c1 | -15.74
CC(=O)N1CC2(CCCN2Cc2ccc(Cl)cc2)Cc2ccccc21 (stereo not given) | 134.6
O=C(CCCc1ccccn1)N1CCOc2ccc(F)cc21 | -6.681
Cc1nc([C@@H]2C[C@H]3CN(Cc4scnc4C)C[C@H]3O2)no1 | -8.778
CC(CC(=O)N1CCN(c2cnccn2)CC1)c1ccc(F)cc1 (stereo not given) | 3.505
O=C(CCc1cscn1)N1CCCC1c1noc(C2CC2)n1 (stereo not given) | 2.466
COCCC1(CNC(=O)NCC2CCC2)CCC1 | -13.86
Cc1ccc(N2CCCC(NCCS(C)(=O)=O)C2)nn1 (stereo not given) | 2.432
CCOC(C)c1noc(CN2CCN(c3nnc(C)s3)CC2)n1 (stereo not given) | -0.8403

SMILES | Percent Effect [%]
CC(C)c1nc(CN2CCOCC2)cs1 | 0.6364
CSCCC1c2nc[nH]c2CCN1Cc1ccnc2ccccc12 (stereo not given) | 14.89
O=C(NCCn1ccnc1)c1cccc(Br)c1 | 8.46
Cc1ncc(-c2ccnc(N3CCN(C)CC3)n2)c(-c2cccnc2)n1 | -5.726
O=C(CN1C[C@H]2CC[C@@H]1CN(Cc1ccccn1)C2)NCc1cccs1 | 1.062
COC(=O)C1C=CCN1C(=O)c1cc(COc2ccccc2)[nH]n1 (stereo not given) | 114.9
COCCn1cnc2ccc(NC(=O)CCCn3cccn3)cc2c1=O | 181
CCCc1n[nH]c(C2CN(Cc3nnc(C4CC4)n3C)CCO2)n1 (stereo not given) | -1.998
CC(NS(=O)(=O)N(C)C)c1cccc(-n2cccn2)c1 (stereo not given) | -7.408
c1ccc2sc(N3CCN(c4ncnc5c4CCC5)CC3)nc2c1 | -7.695
Cl.c1cc(CNCc2cccc3c2OCCCO3)cc(Cn2cncn2)c1 | 92.05
Cc1nnc(C2Cc3ccccc3CN2Cc2nc(C3CC3)no2)o1 (stereo not given) | -2.569
O=C(Cn1ccc(=O)cc1)NCc1ccc2sccc2c1 | -4.934
O=c1cc(CN(Cc2ccco2)C2CC2)nc2ccc(Br)cn12 | -5.391
O=C(C1CCCCN1Cc1nccn1CC(F)(F)F)N1CCCC1 (stereo not given) | -10.67
Cc1ccc(C(=O)N2CCO[C@H]3[C@@H](OCc4ccccn4)CC[C@@H]32)o1.O=C(O)C(F)(F)F | -5.404
Cc1ccc(Oc2ncccc2C(=O)N(C)CCCN(C)C)cc1 | 116.5
CCc1cnc(NCc2ccccc2Cn2cccn2)nc1 | 6.664
Cc1cc(C)n(-c2cncc(N3CCC(C(=O)N(C)C)CC3)n2)n1 | -4.811
Cc1ccc(CN(c2cc(C)nc3nc(C(F)(F)F)nn23)C2CC2)cc1 | 24.27
CCOC(=O)CNC(=O)N1CCCC(CNC(=O)c2ccco2)C1 (stereo not given) | -9.65
c1ccc(-c2nnn3c2COC(CNCC2CC2)C3)cc1 (stereo not given) | -10.69
Cc1cnc(C(=O)N2C[C@@H]3[C@@H](C2)OCC(=O)N3CC2CCCC2)cn1 | 9.694
Cc1cc(C(=O)NC2CCc3c(ccc(=O)n3CCN(C)C)C2)no1 (stereo not given) | 93.45

SMILES | Percent Effect [%]
CCOCC1CN(C(=O)COc2ccccc2C)Cc2ncn(C)c21.O=C(O)C(F)(F)F (stereo not given) | -10.67
COC(=O)CSCc1noc(-c2ccc(Cl)cc2)n1 | 23.78
Cc1nnsc1CN1C[C@@H]2CC[C@H](C1)N(Cc1ccccc1)C2 | -5.089
CCC(O)Cn1nc(CCSC)nc1-c1ccc2[nH]ccc2c1 (stereo not given) | 4.032
CC(C(=O)NCc1ccc(N2CCCCC2)nc1)n1cncn1 (stereo not given) | 91.32
CSc1nccn1-c1ccc(C(=O)NCC2CC2)cc1 | 114.7
CC1(C)OCC(CNC(=O)c2cnn(-c3cccc(Cl)c3Cl)c2N)O1 (stereo not given) | 190.2
O=C(NC[C@H]1OC[C@@H](NC2CCC(F)(F)CC2)[C@@H]1O)Nc1ccccc1 | -10.14
C1CCC(c2nn3c(C4CCCO4)nnc3s2)C1 (stereo not given) | 94.06
Cc1cc(C)n(C2CCCN(C(=O)c3cnc4onc(C)c4c3)C2)n1 (stereo not given) | 3.729
Cc1ocnc1C(=O)N(Cc1cccnc1)C[C@@H]1CCC(=O)N1 | -1.977
O=C(CN1CCCNC1=O)N1CCCC(c2nccs2)C1 (stereo not given) | -4.052
Cc1ccnc(OCC(=O)N2CCC(C(N)=O)CC2)n1 | -0.2918
Cc1ccc(N(C)Cc2nnnn2C2CC2)c(C)c1 | -2.761
CCCSCC(=O)Nc1ncn(CC(=O)NCc2ccccc2)n1 | 0.11
O=C(CC1CC1)N[C@@H]1CN(C(=O)c2cccs2)C[C@@H]2CCCO[C@@H]21 | 73.18
Cn1ccnc1-c1ccc(NCC2COCCO2)nn1 (stereo not given) | -2.389
CN(Cc1ccc(F)cc1)C(=O)NCc1nnc2n1CCCCC2 | -12.53
CCCNC(=O)CC1OCCc2ccsc21 (stereo not given) | -18.02
CC(=O)N1CCC(NC[C@H]2Cn3c(-c4ccccc4)cnc3CO2)CC1 | -3.853
N#Cc1cc(F)ccc1NCC1CCS(=O)(=O)CC1 | -20.22
O=C1OCCN1CCc1nc(-c2cc3c4c(c2)CC(=O)N4CCC3)cs1 | -4.599
CN1C(=O)C(C)(C)COc2cc(NS(=O)(=O)Cc3ccccc3)ccc21 | 11.42
COCCNS(=O)(=O)c1cccc2c1CN(C(=O)c1ccccc1)CC2 | 14.65

SMILES | Percent Effect [%]
CN(C)CCN(Cc1ccc(Cl)cc1)C(=O)c1cc[nH]n1 | 3.118
CCc1cnc(C)nc1N1CCN(Cc2ccc(-c3cc[nH]n3)o2)CC1 | -14.59
OCc1ccc(-c2nccn2CCc2nc3c(s2)CCCC3)o1 | -5.43
Oc1cccc(CN2CCN(C3CCc4ccccc4C3)CC2)c1 (stereo not given) | 111.6
CN1CCN(C[C@@H]2CN(Cc3c(Cl)cncc3Cl)C[C@@H]2CO)CC1 | -1.243
CC(C)c1nc(C2CCCN2CC(=O)N2CCNC2=O)no1 (stereo not given) | 0.9306
Cn1ccnc1CN(Cc1ccccn1)Cc1ccccc1Cl.O=C(O)CC(O)(CC(=O)O)C(=O)O | 93.9
O=C(C1=CCCCC1)N1CCC2(CC1)COC(COc1ccccn1)C2.O=C(O)C(F)(F)F (stereo not given) | -10.4
CCOCc1ccccc1NC(=O)NC1CCN(CC(F)(F)F)C1 (stereo not given) | 4.433
CCN(CC)c1ccc(NC(=O)NC(C)Cn2cccn2)cn1 (stereo not given) | -15.96
CC(=O)N1CCOC(c2c(C(=O)NCCN(C)C)sc3ccccc23)C1 (stereo not given) | 169.5
O=C(O)c1cc(-c2cc[nH]n2)cc(S(=O)(=O)N2CCCCCC2)c1 | 5.373
CN(C)CCN1C(=O)CCCC12CCCN(C(=O)c1ccncc1)C2.O=C(O)C(F)(F)F.O=C(O)C(F)(F)F (stereo not given) | 106.1
c1ccc(Cc2noc(CN3CCCCC3C3OCCO3)n2)cc1 (stereo not given) | -5.666
O=C(NCc1nnc2n1CCC2)c1ccc(Br)s1 | 111.9
Cc1nnc([C@H]2C[C@H]3OCC[C@H]3N(S(=O)(=O)C3CC3)C2)o1 | 7.121
Cn1ccnc1C(=O)N[C@@H]1CN(Cc2ccoc2)[C@@H]2CCCO[C@@H]21.O=C(O)C(F)(F)F | 105.8
Cn1nc(CN2CCCC2)c2c1CN(CC1CC1)CC2.O=C(O)C(F)(F)F.O=C(O)C(F)(F)F | 104.5
CS(=O)(=O)N1CCCC12CCCN(C(=O)c1cc(F)cc(F)c1)C2 (stereo not given) | 3.882
CS(=O)(=O)N1CCN(Cc2ccc(F)cc2Br)CC1 | 0.07282
NC[C@H]1CC[C@H](C(NC(=O)CC2CCCC2)c2ccccn2)CC1 (stereo not given in full) | 151
Cc1cc(NC(=O)CN2CCn3c(nnc3-c3ccccc3)C2)no1 | 6.417
Cc1cc(NC(=O)N2CCN(C)CC2C)n(C)n1 (stereo not given) | -19.14

Source: ChEMBL document CHEMBL3988442, “University of Dundee, Small-Polar-MMV Screening Library” (2021)
